Shown is part of a subset that was picked to be rich in hits.
PI4K2A inh = inhibitors of human PI4K2A. purified PI4K2A, ADP-Glo luminescence, 1 h; hits give low values. activity change, negative = inhibition, % at 76.9 µM. Q9BTU6. AID 1346378. actives 0.13% (n = 420,000); in the data active = activity change below about -50%; inconclusive = mostly about -30% to -49%;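 note: -100% = wells without enzyme as full effect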
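Compounds are screened against recombinant PI4K2A using PI as substrate and ATP, the latter dispensed at 300 microM. Reactions run one hour at ambient temperature before ADP-Glo detection; full inhibition defined by wells lacking enzyme.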
PGK inhibitor = inhibitors of T. brucei phosphoglycerate kinase. P07378. PGK/GAPDH coupled, Kinase-Glo luminescence, 60 min. Potency, µM (highest dose often 57.5 µM), without a hit: at the top dose activity change, negative = inhibition, actives largely listed as inhibitors. actives 0.043% (n = 380,000); note: potency is the fitted concentration of half-maximal effect; % is set by controls: 0 for no effect and ±100 for the full control effect; nearly all actives have a fitted effect of over 60% in size
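Recombinant glycosomal PGK reaction used 1,3-bisphosphoglycerate generated in-well by GAPDH (100nM final) in 100mM TEA pH 7.6, 5mM MgCl2, 0.01% Tween-20. After 60 minutes at room temperature, ATP was read by Kinase-Glo Plus luminescence end-point.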
PI5P4K alpha inh = blocks human PI5P4K alpha kinase activity; P48426; PI5P4Kalpha enzyme, ADP-Glo luminescence, 60 min; hits give low values; max response, %; actives 1.2% (n = 330,000); active = max response of -50% or lower; inconclusive = between -30% and -50%; inactive = -30% or higher; note: value at the top dose of about 77 µM; % is set by controls: 0 for no effect and ±100 for the full control effect
Target sequence (P48426 whole entry, looked up): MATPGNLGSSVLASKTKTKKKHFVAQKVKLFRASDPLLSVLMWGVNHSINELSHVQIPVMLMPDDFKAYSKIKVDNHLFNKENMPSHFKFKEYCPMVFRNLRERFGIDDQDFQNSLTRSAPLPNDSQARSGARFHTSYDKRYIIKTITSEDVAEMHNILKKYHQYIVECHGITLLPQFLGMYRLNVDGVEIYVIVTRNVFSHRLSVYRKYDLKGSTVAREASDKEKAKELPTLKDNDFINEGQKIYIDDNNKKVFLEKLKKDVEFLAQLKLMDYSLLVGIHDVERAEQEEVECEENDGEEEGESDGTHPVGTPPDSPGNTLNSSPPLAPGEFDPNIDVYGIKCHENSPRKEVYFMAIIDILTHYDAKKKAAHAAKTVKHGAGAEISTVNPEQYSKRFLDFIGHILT
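Controls without substrate or without enzyme flank wells where PI5P4Kalpha converts substrate using 5 microM ATP (final). Incubation lasts 60 minutes at room temperature; ADP formed is read by ADP-Glo luminescence.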
Pin1 inh = blocks the human prolyl isomerase Pin1 | AID 504891 | Pin1 FP peptide displacement, HiFluor488, 10 min | Q13526 | actives 0.009% (n = 390,000) | Potency, µM (titrated, usually from 115 µM), for inactives: top-dose activity, negative = inhibition, most hits filed as inhibitors; active = well fitted inhibition curve with a large enough effect in the polarisation, with a control signal flat, not every such curve was filed as active; inconclusive = small, poorly fitted or top-dose-only effect, or effect the other way, or a change in a side signal; inactive = no such curve, though single readings can be large or run the other way; the % refers to the polarisation; note: potency is the fitted concentration of half-maximal effect; % is set by controls: 0 for no effect and ±100 for the full control effect
Target sequence (Q13526 whole entry, looked up): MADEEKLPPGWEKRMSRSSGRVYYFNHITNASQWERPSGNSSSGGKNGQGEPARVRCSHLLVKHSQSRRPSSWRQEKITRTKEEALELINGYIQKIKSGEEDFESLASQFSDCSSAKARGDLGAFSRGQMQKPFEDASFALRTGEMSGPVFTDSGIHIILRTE
Tb PFK inh-1 = blocks T. brucei phosphofructokinase | T. brucei PFK, ADP-Glo luminescence | Potency, µM (doses to about 57.5 µM), without a hit: at the highest dose activity, negative = inhibition, actives largely listed as inhibitors | actives 0.17% (n = 330,000) | AID 485367;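 note: potency is the fitted concentration of half-maximal effect; 0% = uninhibited 1x PFK enzyme wells and -100% = no-enzyme wells; nearly all actives have a fitted effect of over 60% in size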
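PFK 1.25 nM, F6P 0.5 mM, ATP 0.1 mM, 0.1 M TEA pH 8.0, 5 mM MgCl2, 0.01% Tween20, 0.1% BSA; 45 min RT. ADP-Glo readout. qHTS titration up to 57 uM; curves fitted, compounds curve-classed.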
TbPFK ATP = orthogonal confirmation of T. brucei phosphofructokinase inhibitors; shares compounds with Tb PFK inh-1; Tb PFK enzyme, ATP depletion, Kinase-Glo Plus luminescence; Potency, µM (titrated, usually from 57.5 µM), for the others: at the highest dose inhibition; actives 47% (n = 1,100); AID 504636; calls by dose curve; note: potency is the fitted concentration of half-maximal effect; nearly all actives have a fitted effect of over 60% in size
Tb PFK inh-2 = T. brucei PFK enzyme inhibition, hit validation. shares compounds with Tb PFK inh-1. purified T. brucei PFK, ADP-Glo luminescence, 45 min. Potency, µM (highest dose often 57.5 µM), without a hit: top-dose activity change, negative = inhibition, most hits filed as inhibitors. actives 41% (n = 1,100). AID 504637;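 note: potency is the fitted concentration of half-maximal effect; plate controls were full PFK enzyme control for no effect and no enzyme control for full effect; nearly all actives have a fitted effect of over 60% in size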
The depositor's hits bear a star; i = inactive; ? = inconclusive; . = no result given. Unless noted, calls come from the whole dose curve; as a rule, active = well fitted curve in the direction sought with a large enough effect; inconclusive = small, poorly fitted or top-dose-only effect, or another doubt; inactive = no such curve, though single readings can be large; an effect the other way counts as inactive or inconclusive.

SMILES	PI4K2A inh	PGK inhibitor	PI5P4K alpha inh	Pin1 inh	Tb PFK inh-1	TbPFK ATP	Tb PFK inh-2
O=[N+]([O-])c1ccc(NCc2ccccc2)nc1	-1	-8%	8	-3%	?	?	?
C=C1CCN([C@@H](CC(C)C)C(=O)Nc2ccc(OC)cc2)S(=O)(=O)c2ccccc21	3	3%	13	3%	.	.	.
Cc1cccc(N2C(=O)NC(=O)/C(=C\C=C\c3ccco3)C2=O)c1	?	-12%	-25	?	?	.	.
CN1C(=O)NC(=O)/C(=C\C=C\c2ccccc2[N+](=O)[O-])C1=O	-10	-6%	?	-7%	?	2%	?
C[C@@H]1O[C@@H](O[C@@H]2C=C3CC[C@@H]4[C@H](CC[C@]5(C)[C@@H](c6ccc(=O)oc6)CC[C@]45O)[C@@]3(C)CC2)[C@H](O)[C@H](O)[C@H]1O	4	.	.	.	.	.	.
O=C(COC(=O)Cc1ccccc1)Nc1cc(S(=O)(=O)N2CCOCC2)ccc1N1CCCC1	1	-3%	-6	1%	4%	.	.
O=C(CN1CCOCC1)Nc1ncc(Cc2cccc(Cl)c2)s1	1	.	6	-3%	?	?	?
Cc1ccc(N=Nc2c(O)[nH]c(=O)[nH]c2=O)cc1S(=O)(=O)Nc1ccc(Br)cc1	0	i	-29	?	4%	.	.
Cc1ccc(NC(=O)CSc2ncc3ccccn23)cc1C	-3	-3%	-4	-5%	9.5µM*	?	-18%
O=C(Nc1ccc(Cc2ccncc2)cc1)c1ccc(Cl)c([N+](=O)[O-])c1	4	-5%	-9	-4%	21µM*	21µM*	?
C[C@@H]1O[C@@H](O[C@@H]2[C@@H](O)[C@H](OCCc3ccc(O)c(O)c3)O[C@H](CO)[C@H]2OC(=O)/C=C/c2ccc(O)c(O)c2)[C@H](O)[C@H](O)[C@H]1O	-5	0%	-26	2%	1.7µM*	4.8µM*	4.8µM*
Cc1noc(NS(=O)(=O)c2ccc(NC(=O)CCCOc3ccc(Cl)cc3Cl)cc2)c1C	-5	-6%	-2	?	-10%	.	.
C[N+]1=C(N)NC2=C3CCCCC3ONC2C1 (stereo unspecified)	-6	.	.	.	.	.	.
C[C@H]1CC[C@@H]2[C@@H](C)[C@H]3[C@H](C[C@H]4[C@@H]5CC=C6C[C@@H](O[C@@H]7O[C@H](CO)[C@H](O)[C@H](O[C@@H]8O[C@H](CO)[C@@H](O)[C@H](O)[C@H]8O)[C@H]7O[C@@H]7O[C@@H](C)[C@H](O)[C@@H](O)[C@H]7O)CC[C@]6(C)[C@H]5CC[C@]34C)N2C1	-4	i	1	?	0%	.	.
Cc1ccc(NC(=S)NCCc2cnc[nH]2)cc1C	4	-4%	-7	2%	-11%	.	.
N#CCSc1nnc(CNc2cccc(Cl)c2)o1	4	1%	.	-2%	24µM*	13µM*	21µM*
Cc1ccc(-c2c[n+](Cc3ccc(Cl)c(Cl)c3)c3n2CCC3)cc1	0	i	5	-2%	6µM*	4.8µM*	13µM*
COC1CC(=C(c2cccs2)c2cccs2)C[N+](C)(C)C1 (stereo unspecified)	0	.	.	.	.	.	.
Cc1cc(OCC(=O)N2CCN(CCc3ccncc3)CC2)ccc1Cl	1	3%	.	0%	.	.	.
N#Cc1c(N)nc2c(c1N)CC(CCl)O2 (stereo unspecified)	252	0%	20	-11%	?	9%	3%
Cc1noc(NS(=O)(=O)c2ccc(NC(=O)COc3ccc(Cl)cc3Cl)cc2)c1C	-3	-8%	-4	-17%	12µM*	5.4µM*	12µM*
Cc1ccccc1-c1nc(CN2C(=O)CN=C(c3ccccc3)c3ccccc32)c(C)o1	1	i	.	11%	.	.	.
Oc1ccc(C2=Nn3c(nnc3-c3ccco3)SC2)cc1O	-6	?	?	?	7.6µM*	?	?
N#CCC[C@@H]1CC[C@]2(CCCN(Cc3ccccn3)C2)O1	-1	.	.	.	.	.	.
Cc1ccc(Cn2ccc(NC(=O)c3cc(-c4ccco4)on3)n2)cc1	8	-2%	.	42%	1%	.	.
SMILES	PI4K2A inh	PGK inhibitor	PI5P4K alpha inh	Pin1 inh	Tb PFK inh-1	TbPFK ATP	Tb PFK inh-2
O=C1NC(=Nc2ccccc2)S/C1=C\C=C\c1ccco1	?	-6%	-94*	8%	7.6µM*	?	?
C/C(=N\NC(=O)c1cc(O)cc(O)c1)c1ccc(NC(=O)Cc2ccccc2)cc1	-7	7.9µM*	-90*	.	?	?	?
C[C@H](NC(=O)OCc1ccccc1)C(=O)NC(Cc1ccccc1)P(=O)(Oc1ccccc1)Oc1ccccc1 (stereo partly specified)	-4	.	.	.	.	.	.
CC(C)(C)OC(=O)c1ncn2c1[C@@H]1CCCN1C(=O)c1c(Br)cccc1-2	0	.	.	.	.	.	.
CCN(Cc1ccc(Cl)nc1)/C(=C/[N+](=O)[O-])NC	2	.	.	.	.	.	.
COC(=O)c1cccc(NC(=S)Nc2ccc(Cl)c(Cl)c2)c1	-19	?	-3	-1%	12µM*	27µM*	?
CCN1C(=O)/C(=C\c2ccc([N+](=O)[O-])s2)C(=O)NC1=S	.	.	.	.	-9%	.	.
O=C(COc1ccc(Cl)cc1Cl)Nc1cccnc1	-3	-1%	-2	4%	?	?	?
OCCNC(=S)Nc1ccc(Cl)c(Cl)c1	2	-9%	-1	3%	?	?	?
C=C(C)C(=O)Nc1cccc(C2=NOC3(C2)C[C@H](C(N)=O)N(C(=O)COc2ccc(Cl)cc2)C3)c1 (stereo partly specified)	0	?	?	?	?	0.54µM*	0.67µM*
CC(=O)Oc1ccc(CC(C(=O)O)N2C(=O)c3ccccc3C2=O)cc1 (stereo unspecified)	6	32µM*	3	7%	?	17µM*	?
O=C(COc1ccc(F)c(Cl)c1)c1ccc[nH]1	-3	-4%	?	12%	?	?	?
COc1ccc(C(CNC(=O)Cc2ccc(Cl)c(Cl)c2)N2CCCCC2)cc1 (stereo unspecified)	4	-3%	-1	-6%	-7%	.	.
COc1ccc(C(=O)NCCn2cc(SCc3ccc(C(F)(F)F)cc3)c3ccccc32)cc1OC	6	0%	.	?	.	.	.
Cc1cc(/C=C2\C(=O)NC(=O)N(c3ccc(F)cc3)C2=O)c(C)n1-c1ccc(C(=O)O)cc1	-7	-7%	?	9%	-8%	.	.
C=CCNC(=S)Nc1ccc(OC(=O)Nc2ccc(Cl)c(Cl)c2)cc1	-3	-9%	16	-1%	13µM*	21µM*	27µM*
O=C1N(c2ccc(Cl)c(Cl)c2)CN(Cc2ccccc2)CN1n1cnnc1	-1	-6%	0	-8%	27µM*	?	-16%
CC(=O)c1ccc(NC(=O)N2CCN(c3cccc(Cl)c3)CC2)cc1	8	-3%	.	-3%	21µM*	21µM*	?
Cc1ccc(S(=O)(=O)Oc2ccccc2C=C2C(=O)N(C)C(=O)N(C)C2=O)cc1	-4	-1%	?	-3%	10%	.	.

Screens (PubChem)
